The list is not random: actives were taken first. Their share in the collection is about 7.8%.
TSHR agonist: TSH receptor (human) agonism; P16473; HEK293-CNG-TSHR cells (CNG channel as cAMP sensor), membrane potential dye, cAMP; actives 0.48% (n = 73,000); Potency, µM (doses to about 57.1 µM), for inactives: at the top dose activation, hits mostly activators; AID 926; active means well fitted activation curve with a large enough effect in the main read-out, with a control signal flat, not every such curve was filed as active; inconclusive means small, poorly fitted or top-dose-only effect, or a change in a side signal; inactive means no such curve, though single readings can be large or run the other way; % of control where 0% means no effect;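 further: the control signal comes from parental cells without the receptor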
Target sequence (P16473 whole entry, looked up): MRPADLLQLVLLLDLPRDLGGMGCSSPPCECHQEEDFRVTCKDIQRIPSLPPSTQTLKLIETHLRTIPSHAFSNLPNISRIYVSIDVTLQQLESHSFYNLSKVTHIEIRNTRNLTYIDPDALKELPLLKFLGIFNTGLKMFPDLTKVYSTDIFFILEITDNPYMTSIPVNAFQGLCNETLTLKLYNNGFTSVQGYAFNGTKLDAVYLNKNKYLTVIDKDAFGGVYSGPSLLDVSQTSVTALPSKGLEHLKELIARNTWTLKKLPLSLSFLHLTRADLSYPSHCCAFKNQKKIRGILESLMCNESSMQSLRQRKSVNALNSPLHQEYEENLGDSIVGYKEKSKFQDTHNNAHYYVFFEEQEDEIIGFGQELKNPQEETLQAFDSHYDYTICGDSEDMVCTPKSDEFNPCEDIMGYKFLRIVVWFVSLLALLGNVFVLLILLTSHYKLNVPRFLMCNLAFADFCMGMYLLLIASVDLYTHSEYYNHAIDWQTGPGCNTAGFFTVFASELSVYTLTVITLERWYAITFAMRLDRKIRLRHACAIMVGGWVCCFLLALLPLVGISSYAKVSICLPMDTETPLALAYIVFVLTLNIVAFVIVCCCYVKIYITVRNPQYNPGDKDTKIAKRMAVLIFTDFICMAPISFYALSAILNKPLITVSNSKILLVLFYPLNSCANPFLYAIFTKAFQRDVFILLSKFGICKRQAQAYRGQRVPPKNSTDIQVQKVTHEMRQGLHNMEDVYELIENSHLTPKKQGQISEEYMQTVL
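cAMP rise detected as CNG-channel membrane depolarization by fluorescent dye (emission 590 nm), 30 min after compound, following 60 min dye loading containing 100 uM RO 20-1724 at room temperature. Cells: TSHR/CNG HEK 293, with parental CNG HEK 293 as control.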
ALOX15 inhib: 15-hLO (ALOX15) enzyme inhibition. purified 15hLO-1, xylenol orange hydroperoxide absorbance. Potency, µM (titrated, usually from 57.1 µM), without a hit: at the top dose activity change, negative = inhibition, actives largely listed as inhibitors. actives 1.4% (n = 74,000); further: on the % scale 0 is the no-effect control and ±100 the full control effect; nearly all actives have a fitted effect of over 55% in size
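Quantitative HTS in 25 mM Hepes pH 7.5 containing 0.01% Triton X-100: human 15hLO-1 at 40 nM, arachidonic acid at 50 uM, 6 min turnover. Product quantified via ferrous oxidation/xylenol orange, 573:405 nm absorbance ratio.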
Tau filament bind: tau filament binding; actives 2% (n = 71,000); Potency, µM (doses to about 57.1 µM), for inactives: at the highest dose activity change, negative = inhibition; P10636; recombinant tau filaments, thioflavin S fluorescence, 15 h; filaments grown with octadecylsulfate alongside compound; AID 596;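 further: on the % scale 0 is the no-effect control and ±100 the full control effect; actives lower thioflavin S fluorescence by blocking filaments or displacing dye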
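Quantitative HTS: thioflavine S signal from ODS-induced tau filaments, excited at 450 nm, emission 510 nm. Conditions: 1 uM tau, 30 uM ODS, 15 h at 37 C, pH 7.4.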
Bst PK mod: alters activity of Bacillus stearothermophilus pyruvate kinase | purified pyruvate kinase, luminescence ATP production; ribose 5-phosphate activator present at AC10 | Potency, µM | actives 1.2% (n = 51,000) | AID 361; in the data active means potency below about 11 µM; inconclusive means mostly about 12 µM to 25 µM;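 the screen sought inhibitors and activators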;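 further: scaled between full activation by ribose 5 phosphate and full inhibition by luteolin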
HEK293 cAMP cs: raises cAMP in parental HEK293 cells, TSHR agonist counter-screen; parental HEK293 CNG cAMP sensor, membrane potential fluorescence; Potency, µM (series often up to 57.1 µM), inactives show at the highest dose activation, most hits filed as activators; actives 2.5% (n = 73,000); further: % of control where 0% means no effect; nearly all actives have a fitted effect of over 55% in size
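Parental HEK 293 cells stably expressing a modified CNG channel (no TSHR) report cAMP rise as membrane depolarization. Membrane potential dye with 100 uM RO 20-1724 was loaded for 60 min at room temperature, then compound added for 30 min; fluorescence read at 590 nm.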
FLuc inh: blocks Photinus pyralis firefly luciferase activity | actives 2.2% (n = 72,000) | P08659 | purified firefly luciferase, luminescence, 8 min | Potency, µM (doses to about 57.1 µM), without a hit: at the top dose activity change, negative = inhibition, hits mostly inhibitors; further: on the % scale 0 is the no-effect control and ±100 the full control effect; nearly all actives have a fitted effect of over 40% in size
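Titration-based qHTS; buffer 50 mM imidazole pH 7.2, 50 mM KCl, 7 mM MgCl2, 10 uM ATP, 0.01% Tween 20, 0.05% BSA; luciferase/luciferin detector mix added after compound; 8 min, ambient; luminescence.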
Starred values were filed as active, the others as inactive; i = inactive; ? = inconclusive; / = no result given; ! = a repeat was not active; [ ] = remark or other dose. Unless noted, the call rests on the fitted dose curve; in most records, active means well fitted curve in the direction sought with a large enough effect; inconclusive means small, poorly fitted or top-dose-only effect, or another doubt; inactive means no such curve, though single readings can be large; an effect the other way counts as inactive or inconclusive. Potency means the concentration at half of the fitted maximal effect.

SMILES	TSHR agonist	ALOX15 inhib	Tau filament bind	Bst PK mod	HEK293 cAMP cs	FLuc inh
O=C1Cc2c([nH]c3ccc(Br)cc23)-c2ccccc2N1	?	-11%[25.6 µM]	32µM*!	/	?	?
Cc1cccc(Nc2nc(NCc3ccco3)nc(N3CCOCC3)n2)c1	?	-6%	-2%	>57	?	-5%
COC(=O)COc1ccc2c(=O)c(Oc3ccccc3)c(C)oc2c1	?	8%	12%	/	?	-1%
O=C(Nc1ccc(Br)cn1)c1ccc2nccnc2c1	-4%	-16%	16µM*	/	-9%	-19%
C[C@@](N)(/C=C\c1ccccc1)C(=O)O	-3%[11.4 µM]	8%[11.4 µM]	2%[11.4 µM]	/	6%[11.4 µM]	1%[11.4 µM]
COc1cccc(Nc2ncc3nc(C)c(=O)n(CCC#N)c3n2)c1	4%	2%	25µM*	/	15%	0%[11.4 µM]
Nc1ccn([C@H]2O[C@@H](COP(=O)(O)O)[C@@H](O)[C@H]2O)c(=O)n1	2%[11.4 µM]	-2%[11.4 µM]	-2%[11.4 µM]	/	-4%[11.4 µM]	3%[11.4 µM]
CCCCCOc1ccc(C(=O)N(Cc2ccco2)C2CCS(=O)(=O)C2)cc1 (stereo not drawn)	?	-6%	3%	>57	25µM*	1%
Cc1ccccc1C(=N)c1ccccc1Cc1cccc2ccccc12	6%[11.4 µM]	14%[11.4 µM]	-12%[11.4 µM]	/	12%[11.4 µM]	3%[11.4 µM]
CCN(CC)S(=O)(=O)c1ccc(NC2CCCc3ccccc32)nc1 (stereo not drawn)	?	?	-17%	>57	25µM*	-1%
O=C(Nc1cccc2ccccc12)c1ccccc1	3%[11.4 µM]	-5%[11.4 µM]	-10%[11.4 µM]	/	12%[11.4 µM]	0%[11.4 µM]
O=C(NCc1ccccc1)c1ccc(Cc2nc3ccccc3[nH]2)cc1	-6%	-8%	/	/	5%	/
O=C(c1cc(C(F)(F)F)cc(C(F)(F)F)c1)N1CCC2(CC1)CCN(c1ccncc1)CC2	?	-9%	15%	/	3.2µM*	1%[11.4 µM]
COc1ccccc1CNc1nc(-c2ccc3c(c2)OCO3)nc2ccccc12	30%	-16%	136%	/	9%	-3%[2.29 µM]
Cc1ccc(-c2cc(C(=O)N3CCOCC3)c3ccccc3n2)cc1	25µM*	3%	-3%	i	6%	13µM*
COc1ccccc1N1CCN(C[C@@H](C(=O)NC(C)(C)C)c2ccccc2)CC1	8%	16µM*	?	/	10%	3%
CC(=Nc1ccc2c(c1)nc(CO)n2C)C1=C(O)CC(C)(C)CC1=O	1%	4%	-3%	>57	2%	-2%
CCN1CCN(c2ccc(NC(=O)Cc3ccccc3)cc2)CC1	-14%	3%	-19%	>57	0%	0%
Cc1ccc(-c2cc(C(=O)Nc3cccnc3)c3ccccc3n2)o1	?	-24%	-20%	/	?	7.9µM*
COC(=O)C1=C(C)NC(C)=C([N+](=O)[O-])[C@@H]1c1ccccc1C(F)(F)F	-21%	-3%[25.6 µM]	32µM*	/	-21%	4µM*
COC(=O)Cc1c(C)c2ccc(OCC(C)=O)c(C)c2oc1=O	9%	3%	-1%	>57	-2%	-2%
Cc1noc(C)c1-c1nc(Nc2ccncc2)c2ccccc2n1	-3%	?	10%	/	-11%	1%[2.29 µM]
Cn1cc(/C(Cc2ccccc2)=N\O)c2ccccc21	20µM*	-19%	38%	>57	29%	0%
NCCC[C@@H](CC(=O)N[C@@H]1CCNC[C@H]1C(=O)N[C@H](CC(=O)N[C@@H](CCC(=O)O)CC(=O)O)Cc1c[nH]c2ccccc12)NC(=O)C[C@H](Cc1c[nH]c2ccccc12)NC(=O)[C@@H]1CNCC[C@H]1N	?	/	-2%	/	?	/
Cn1cccc1-c1nc2ccccc2n1Cc1ccccc1	?	-9%	-15%	>57	32µM*	3%
SMILES	TSHR agonist	ALOX15 inhib	Tau filament bind	Bst PK mod	HEK293 cAMP cs	FLuc inh
CCc1ccccc1NC(=O)CSC1=C(C#N)C(c2ccc3c(c2)OCO3)C2=C(CCCC2=O)N1 (stereo not drawn)	11%	-3%	-4%	>57	8%	-2%
COc1ccc(CNc2ncncc2-c2ccc(N(C)C)cc2)c(OC)c1	?	20µM*	?	/	?	2%[2.29 µM]
O=c1c(CCc2ccccc2)nc2cnc(N3CCNCC3)nc2n1Cc1ccc(F)cc1	3%	-2%	27%	/	8%	1%[11.4 µM]
CCn1nnc(NC(=O)c2cccnc2)n1	7%	?	14%	>57	6%	-1%
O=C(CCNS(=O)(=O)c1cccc2nonc12)NCCc1ccc(Cl)cc1	-11%	2%	-11%	>57	-10%	-1%
O=C1c2oc3ccc(Cl)cc3c(=O)c2C(c2cccnc2)N1Cc1ccco1 (stereo not drawn)	/	3%	42%	/	11%	13µM*
COCCn1c(SCc2c(F)cccc2Cl)nc2c1c(=O)[nH]c(=O)n2C	/	/	/	>26	/	-1%[25.5 µM]
O=C(c1c(Cl)nc2sccn12)N1CCN(c2cccc(Cl)c2)CC1	?	-6%	12%	>57	32µM*	3%
O=C1C=CC(=O)c2c1ccc1c2ccc2ccccc21	-18%[25.6 µM]	-6%[25.6 µM]	4µM*	/	1%[25.6 µM]	4%[25.5 µM]
N#CCCn1c(=O)c(-c2cc(F)cc(F)c2)nc2cnc(Nc3ccccc3)nc21	?	10%	-4%	/	?	2%[11.4 µM]
O=C1c2oc3ccccc3c(=O)c2C(c2cccnc2)N1Cc1ccco1 (stereo not drawn)	?	-11%	78%	>57	?	3.2µM*
N#Cc1cc2c(nc1SCC(=O)Nc1nccs1)CCCCC2	?	-5%	i	/	20µM*	-7%
c1coc(C2Nc3cccc4cccc(c34)N2)c1	-27%	1.6µM*	6.3µM*	/	-19%	-16%
O=c1cc(-c2ccc(O)c(O)c2)oc2cc(O[C@@H]3O[C@@H](CO)[C@@H](O)[C@@H](O)[C@H]3O)cc(O)c12	-6%	/	?	/	-2%	-2%[11.4 µM]
Cc1ccc(-c2nc(Nc3ccccc3)n[nH]2)cc1	?	-1%	5%	?	-35%	13µM*
O=C(CCN1C(=O)c2ccccc2C1=O)Nc1ccc(-c2cn3ccsc3n2)cc1	?	-9%	11%	>57	?	-14%
Cc1cc(C(=O)Nc2sc3c(c2C#N)CCCC3)no1	-2%	-14%	-1%	?	3%	13µM*
O=C(Nc1ccc2c(c1)OCCO2)c1ccc(NC(=O)C2CCCO2)cc1 (stereo not drawn)	-3%	3%	-5%	/	-1%	13µM*
O=c1cc(-c2ccccc2)oc2cc(O)c(O)cc12	/	16µM*	/	/	/	/
CC1CC2C3CC(F)C4=CC(=O)C=C[C@@]4(C)[C@@]3(F)C(O)C[C@]2(C)[C@]1(O)C(=O)COC(=O)C(C)(C)C (stereo partly drawn)	/	-3%	/	/	/	/
C[C@]12CC[C@H]3c4ccc(O)cc4CC[C@@H]3[C@H]1C/C(=N/O)[C@H]2O	6%[11.4 µM]	2%[11.4 µM]	8%[11.4 µM]	/	-1%[11.4 µM]	1%[11.4 µM]

Screens as filed in PubChem BioAssay.
